Outcome data for 23 compounds are collected here from PubChem BioAssay AID686921 (National Center for Advancing Translational Sciences (NCATS), 2013).

Each structure is given as a SMILES string. Active and inactive are the calls of the source. The call rests on the fitted dose curve; in most records, active means well fitted curve in the direction sought with a large enough effect; inconclusive means small, poorly fitted or top-dose-only effect, or another doubt; inactive means no such curve, though single readings can be large or run the other way.

The nature of the test: qHTS screen for inhibitors of ELG1-dependent DNA repair in human embryonic kidney (HEK293T) cells expressing luciferase-tagged ELG1: 5FU Viability Assay for probe SAR. As to conditions: HEK293T ELG1-luc, CellTiter-Glo viability, 16 h; series mostly up to 46.1 µM. An excerpt:
Cancer cells divide rapidly compared to normal cells in the body. During cell division, cancer cells need to duplicate their genome by DNA replication. The failure of genome duplication leads to cancer cells' death. Therefore, inhibitors of DNA replication could specifically kill cancer cells. Based on this concept, many chemotherapeutic agents were developed and have been used to treat cancer patients. However, there are a limited number of agents available in the clinical setting, and some of those that do exist have low efficacy and severe side effects. Therefore, if we can find the compounds that effectively block DNA replication either by directly damaging DNA or by inhibiting other cellular mechanisms, the options for cancer treatment will be broadened. With this in mind, we developed a quantitative high-throughput ELG1-luciferase reporter gene assay. Small molecules that specifically block ELG1 function in response to DNA damage can be identified by monitoring the suppression of luciferase activity. Since ELG1 defines a pathway for repairing DNA damage, agents blocking ELG1 function can be used to sensitize cancer cells to chemotherapeutic agents whose mechanism of action involves the induction of DNA damage. Cytotoxicity of the active compounds in the ELG1 qHTS assay (AID 493107) was assessed using the CellTiter-Glo Luminescent Cell Viability Assay kit (Promega, USA). CellTiter-Glo measures the intracellular ATP present in metabolically active cells using Ultra-Glo as the luciferase to detect ATP levels. In brief, the luciferase in the buffer catalyzes the oxidation of luciferin to oxyluciferin and light which is dependent on ATP. […] DMSO and wells with media alone were used as positive and negative controls, respectively. Inactivity to this assay is the desirable outcome. NIH Molecular Libraries Probe Production Network [MLPCN] NIH Chemical Genomics Center [NCGC] MLPCN Grant: R03 MH092164 Assay Provider: Kyungjae Myung, NHGRI, NIH
ELG1-luc HEK293T cells will be seeded in 1536-well plates at a density of 2,000 cells/well. Approximately 5 hours after plating, compounds will be added to the plate by pin tool transfer and 5-fluorouridine will be added by FRD dispenser (final concentration of 5-fluorouridine =10 µM). 16 hours following the addition of the compounds, cell viability will be measured using CellTiter Glo.
With `Fc1cccc(-c2ccc(Nc3nc(-c4ccncc4)nc4ccccc34)cc2F)c1`, the call was inactive. As for `COc1ccc(-c2ccc(Nc3nc(-c4ccncc4)nc4ccccc34)cc2F)cc1F`, the entry is “inactive”; as for `COc1cc(Nc2nc(-c3ccncc3)nc3ccccc23)ccc1N1CCN(C)CC1`, “inactive”.

`O=[N+]([O-])c1ccc(-c2nc(Nc3ccc(F)c(F)c3)c3ccccc3n2)cc1`: the result was inactive.

With `Fc1ccccc1-c1ccc(Nc2nc(-c3ccncc3)nc3ccccc23)cc1F`, the outcome was inactive.

Take `CCOC(=O)c1ccc2c(c1)c(C(C)=O)c(C)n2-c1ccc(OC)cc1`: the compound was called inactive. As to `CN1CCN(c2ccc(Nc3nc(-c4ccncc4)nc4ccccc34)cc2F)CC1`, the outcome was inactive. On to `O=c1cc(-c2nc(Nc3ccc(F)c(F)c3)c3ccccc3n2)cc[nH]1`, for which the call was inactive.

In the case of `Cc1ccc(Nc2nc(-c3ccncc3)nc3ccccc23)cc1F`, the compound was classed as inactive. With `Nc1cc(-c2nc(Nc3ccc(F)c(F)c3)c3ccccc3n2)ccn1`, the compound was called inactive. As for `COc1nccc(-c2nc(Nc3ccc(F)c(F)c3)c3ccccc3n2)c1Cl`, the entry is “inactive”. Take `Fc1cc(Nc2nc(-c3ccncc3)nc3ccccc23)ccc1-c1ccnc(C(F)(F)F)c1`: the outcome was inactive.

Consider `Fc1ccc(-c2ccc(Nc3nc(-c4ccncc4)nc4ccccc34)cc2F)cc1`, for which the compound was called inactive. Consider `COc1cc(Nc2nc(-c3ccncc3)nc3ccccc23)ccc1F`, for which the result was inactive.

As for `Oc1ccc(Nc2nc(-c3ccncc3)nc3ccccc23)cc1F`, the outcome was inactive. `Fc1cc(-c2nc(Nc3ccc(F)c(F)c3)c3ccccc3n2)ccn1`: the result was inactive. As for `Cc1cc(-c2nc(Nc3ccc(F)c(F)c3)c3ccccc3n2)ccn1`, the entry is “inactive”; as for `Fc1cc(Nc2nc(-c3ccncc3)nc3ccccc23)ccc1-c1cc(F)c(F)c(F)c1`, “inactive”. `COc1cc(-c2nc(Nc3ccc(F)c(F)c3)c3ccccc3n2)ccn1`: the call was inactive. As for `Fc1cc(Nc2nc(-c3ccncc3)nc3ccccc23)ccc1-c1ccncc1`, the entry is “inactive”; as for `N#Cc1cc(-c2nc(Nc3ccc(F)c(F)c3)c3ccccc3n2)ccn1`, “inactive”; as for `Fc1cc(Nc2nc(-c3ccncc3)nc3ccccc23)ccc1OCC(F)(F)F`, “inactive”. As for `N#Cc1cnccc1-c1nc(Nc2ccc(F)c(F)c2)c2ccccc2n1`, the entry is “inactive”.
